From PubChem BioAssay (Tox21) come the findings set out here.

Where “and” joins values, the source holds several entries; their conditions need not be identical. Identical values can stand only once. Inconclusive results are not listed. Entries that show only a call come without a potency. A structure can be active in one record and inactive in another. Calls of active or inactive are those of the source. Calls come from the whole dose curve; as a rule, active = well fitted inhibition curve with a large enough effect in the repeat runs; inconclusive = weak or mixed curves; inactive = no such curve, though single readings can be large or run the other way.
Potency is the fitted concentration of half-maximal effect.

The target of the assay is Cytochrome P450 3A4 (Homo sapiens) (UniProt P08684). The assay is described as follows: Cytochrome P450 Family 3 Subfamily A Member 4 (CYP3A4) small molecule antagonists: luciferase reporter qHTS assay (AID 1671201). Note: nearly all actives have a fitted effect of over 50% in size. To be noted: P450-Glo CYP3A4 enzyme, luciferin luminescence, 1 h; series mostly up to 115 µM. The method, boiled down: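 Proluciferin-to-luciferin conversion by CYP3A4, NADPH-regenerated, 1 h RT; luminescence read as RLU. Ketoconazole as control.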
Chain of Cytochrome P450 3A4 (Homo sapiens) (P08684 whole entry, looked up): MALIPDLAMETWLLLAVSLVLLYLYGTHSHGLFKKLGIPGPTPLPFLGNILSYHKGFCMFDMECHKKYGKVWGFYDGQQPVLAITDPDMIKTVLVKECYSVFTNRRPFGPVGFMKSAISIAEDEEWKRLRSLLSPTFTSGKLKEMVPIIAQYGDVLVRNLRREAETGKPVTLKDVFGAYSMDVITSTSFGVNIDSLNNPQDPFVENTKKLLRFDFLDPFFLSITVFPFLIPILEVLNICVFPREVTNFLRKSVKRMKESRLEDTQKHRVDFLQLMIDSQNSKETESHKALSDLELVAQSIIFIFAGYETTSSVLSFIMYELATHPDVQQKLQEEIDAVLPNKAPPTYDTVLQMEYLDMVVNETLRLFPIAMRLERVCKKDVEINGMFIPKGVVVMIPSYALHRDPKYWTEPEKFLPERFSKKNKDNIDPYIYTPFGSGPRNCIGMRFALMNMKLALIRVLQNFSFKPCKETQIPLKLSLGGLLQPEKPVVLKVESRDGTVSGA
In general terms: A reporter such as luciferase makes a cellular process visible.
For the compound `CCCOCCO`, the Potency entry was “inactive”.

For the compound `CC(=O)Oc1ccc(C(c2ccc(OC(C)=O)cc2)c2ccccn2)cc1`, the Potency entry is “inactive”.

Regarding `COCCOCCOCCO`, the Potency result was “inactive”.

In the case of `CC1(C)O[C@@H]2C[C@H]3[C@@H]4C[C@H](F)C5=CC(=O)C=C[C@]5(C)[C@@]4(F)[C@@H](O)C[C@]3(C)[C@]2(C(=O)CO)O1`, the Potency is 20 µM (active) and 3.89 µM (active).

For `Cc1ccc([N+](=O)[O-])c(C)c1`, the Potency result is “inactive”.

As for `C/C=C/C(=O)N(CC)c1ccccc1C`, the Potency entry is “inactive”.

`O=C1CCc2ccccc2O1`: the Potency entry is “inactive”.

As for `OC[C@H]1O[C@@H]2O[C@H]3[C@H](O)[C@@H](O)[C@@H](O[C@H]4[C@H](O)[C@@H](O)[C@@H](O[C@H]5[C@H](O)[C@@H](O)[C@@H](O[C@H]6[C@H](O)[C@@H](O)[C@@H](O[C@H]7[C@H](O)[C@@H](O)[C@@H](O[C@H]1[C@H](O)[C@H]2O)O[C@@H]7CO)O[C@@H]6CO)O[C@@H]5CO)O[C@@H]4CO)O[C@@H]3CO`, the Potency entry was “inactive”.

Consider `Brc1nc2ccccc2s1`, for which the Potency entry was “inactive”.

As for `Nc1ccc2c(c1)C(=O)c1ccccc1C2=O`, the Potency is 1.24 µM (active) and 1.78 µM (active).

Take `CC/C=C\C/C=C\C/C=C\CCCCCCCC(=O)O`: the Potency entry is “inactive and 39.9 µM (active)”.

As to `C1COCCN1`, the Potency entry was “inactive”.

For the compound `Cc1ccc(S(=O)(=O)NCl)cc1`, the Potency entry is “inactive”.

In the case of `c1ccc2c(c1)ccc1cc3c(ccc4ccccc43)cc12`, the Potency result was “inactive”.

As to `CC(C)[C@@H]1CC[C@@H](C)CC1=O`, the Potency entry is “inactive”.

Turning to `CC(=O)Nc1ccc2c(c1)Cc1cc(NC(C)=O)ccc1-2`, the Potency entry was “inactive”.

With `O=[Se](O)O`, the Potency result is “inactive”.

For `CC(=O)O[C@]1(C(C)=O)CC[C@H]2[C@@H]3C=C(Cl)C4=CC(=O)CC[C@]4(C)[C@H]3CC[C@@]21C`, the Potency entry is “inactive”.

In the case of `CC(=O)O[C@]1(C(C)=O)CC[C@H]2[C@@H]3C=C(C)C4=CC(=O)CC[C@]4(C)[C@H]3CC[C@@]21C`, the Potency entry is “inactive”.

Regarding `C=C1C[C@H]2[C@@H]3C=C(C)C4=CC(=O)CC[C@]4(C)[C@H]3CC[C@]2(C)[C@@]1(OC(C)=O)C(C)=O`, the Potency result is “inactive”.

`CCCCCCCCCCCCO`: the Potency result was “inactive”.

Take `CC1=CC(C)(C)Nc2ccccc21`: the Potency was 2.75 µM (active).

Regarding `C=CCCCCCCCCCC`, the Potency entry is “inactive”.

Take `CC(=O)Oc1c(C)c(C)c2c(c1C)CC[C@@](C)(CCC[C@H](C)CCC[C@H](C)CCCC(C)C)O2`: the Potency entry is “inactive”.

For the compound `Cc1ccc(C(C)(C)C)c(O)c1`, the Potency result was “inactive”.

Take `C=CCNCC=C`: the Potency result is “inactive”.

Turning to `Nc1cc(Cl)c(N)c(Cl)c1`, the Potency was 3.14 µM (active) and 17.8 µM (active).

Take `CCc1cccc2c3c([nH]c12)C(CC)(CC(=O)O)OCC3` (stereo not given): the Potency result was “inactive”.

`Nc1cc([N+](=O)[O-])ccc1C(=O)O`: the Potency result is “inactive”.

`Clc1ccc(Sc2cc(Cl)c(Cl)cc2Cl)cc1`: the Potency result was “inactive”.
